# CHX counter: Cycloheximide Counterscreen for Small Molecule Inhibitors of Shiga Toxin. cell reporter, cycloheximide protein synthesis inhibition counterscreen. max response, %. 300,000 compounds, 12% hits. AID 2314, 2010; in the data active = max response mostly above about 13%, no sharp cut-off; inactive = mostly below about 14%; note: read at 38.3 µM for the half of the compounds with a filed dose; 0% is about no effect
# TbPYK inhibitor: qHTS of Trypanosoma Brucei Inhibitors | TbPYK enzyme, Kinase-Glo Plus ATP luminescence, 45 min | Potency, µM (series often up to 76.8 µM), inactives show at the top dose activity, negative = inhibition, hits mostly inhibitors | 410,000 compounds, 0.12% hits; note: potency is the fitted concentration of half-maximal effect; % is set by controls: 0 for no effect and ±100 for the full control effect; nearly all actives have a fitted effect of over 50% in size
#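 In this concentration-response screen, enzyme-free wells defined baseline while DMSO plates tracked drift. Each reaction combined TbPYK, substrate, compound and 130 uM ADP for 45 min at room temperature. Kinase-Glo Plus luminescence gave the signal.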
# Sm TGR inh: qHTS Assay for the Inhibitors of Schistosoma Mansoni Peroxiredoxins; Schistosoma mansoni thioredoxin glutathione reductase (TGR), Q962Y6; purified TGR, DTNB reduction, TNB absorbance 405 nm; Potency, µM (top dose mostly 114 µM), for the others: at the highest dose activity change, negative = inhibition, hits mostly inhibitors; 360,000 compounds, 3% hits; AID 485364, 2010; note: potency is the fitted concentration of half-maximal effect; % is set by controls: 0 for no effect and ±100 for the full control effect; nearly all actives have a fitted effect of over 60% in size
#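 Kinetic colorimetric format: TGR-catalysed, NADPH-driven DTNB reduction monitored via TNB absorbance. Enzyme dispensed at 20 nM; compound exposure 15 min at room temperature before reaction start.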
# Shiga toxin inh: A qHTS for Small Molecule Inhibitors of Shiga Toxin | inhibition, % at 38.7 µM | Vero cells, Shiga toxin protein synthesis inhibition reporter | 290,000 compounds, 9.2% hits; in the data active = inhibition mostly above about 28%, no sharp cut-off; inactive = mostly below about 43%; note: 0% is about no effect
# Giardia FBPA inh: qHTS Assay for Inhibitors of Fructose-1,6-bisphosphate Aldolase from Giardia Lamblia | A8B2U2 | purified Giardia FBPA | Potency, µM (series often up to 59.6 µM), for the others: at the top dose activity, negative = inhibition, actives largely listed as inhibitors | 290,000 compounds, 0.71% hits; note: potency is the fitted concentration of half-maximal effect; % is set by controls: 0 for no effect and ±100 for the full control effect; nearly all actives have a fitted effect of over 55% in size
#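 Giardia FBPA (40 nM reagent) was preincubated 10 min at RT with compound (up to 57.5 uM final), then substrate plus GAPDH/TPI/NAD/arsenate coupling system with diaphorase/resazurin was added; resorufin fluorescence (525/598 nm) was read after 20 min.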
# LmPK inh: qHTS Assay for Inhibitors of Leishmania Mexicana Pyruvate Kinase (LmPK) | Q27686 | purified LmPK, Kinase-Glo ATP luminescence, 1 h | 290,000 compounds, 0.37% hits | Potency, µM (top dose mostly 57.5 µM), for inactives: top-dose activity change, negative = inhibition, usual class: inhibitors; note: potency is the fitted concentration of half-maximal effect; % is set by controls: 0 for no effect and ±100 for the full control effect
# Target sequence (Q27686 whole entry, looked up): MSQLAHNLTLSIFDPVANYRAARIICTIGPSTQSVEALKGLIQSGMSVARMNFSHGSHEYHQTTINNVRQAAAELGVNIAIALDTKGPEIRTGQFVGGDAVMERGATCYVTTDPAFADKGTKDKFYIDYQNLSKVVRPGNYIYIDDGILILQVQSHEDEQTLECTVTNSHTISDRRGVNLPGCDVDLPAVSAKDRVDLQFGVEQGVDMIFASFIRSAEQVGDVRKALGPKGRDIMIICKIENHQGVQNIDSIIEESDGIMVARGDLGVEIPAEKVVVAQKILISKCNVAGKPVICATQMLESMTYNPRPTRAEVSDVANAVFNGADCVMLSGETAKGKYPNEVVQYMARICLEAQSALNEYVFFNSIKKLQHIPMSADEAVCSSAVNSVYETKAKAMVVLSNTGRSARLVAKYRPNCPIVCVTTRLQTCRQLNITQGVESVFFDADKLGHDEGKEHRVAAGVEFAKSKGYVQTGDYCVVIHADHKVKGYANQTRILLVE
#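 Screened at intermediate enzyme activity to detect both inhibitors and activators: LmPK at 0.1 nM, with a 0.5 nM enzyme column as activation reference. PEP 0.5 mM, ADP 0.1 mM; ATP detected by luminescence after 1 h.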
# An asterisk follows results filed as active; ? = inconclusive; / = no result shown; [ ] = dose if it differs, or a comment. The sample as a whole holds a higher share of hits than the screen did. Unless noted, calls come from the whole dose curve; as a rule, active = well fitted curve in the direction sought with a large enough effect; inconclusive = small, poorly fitted or top-dose-only effect, or another doubt; inactive = no such curve, though single readings can be large; an effect the other way counts as inactive or inconclusive.
SMILES,CHX counter,TbPYK inhibitor,Sm TGR inh,Shiga toxin inh,Giardia FBPA inh,LmPK inh
O=C(Nc1ccc2nc3n(c(=O)c2c1)CCCC3)c1cccc(F)c1,42*,6%,-4%,39*,6%,1%
O=C(CCNC(=O)c1ccc(Br)cc1)NCC1COc2ccccc2O1 (stereo not drawn),23*,0%,1%,71*,-1%,5%
COc1ccc(C(=O)NCCn2ccc3ccccc32)cc1OC,18*,-8%,1%,23,13%,3%
O=C(c1ccco1)N1CCN(C(=O)c2cc3c(s2)-c2ccccc2OC3)CC1,10,-19%,25µM*,-7,-4%,0%
O=C(Nc1nc2ccc(S(=O)(=O)N3CCCCC3)cc2s1)c1ccncc1,-4,6%,1%,2,8%,-3%
O=C(N/N=C/C(Cl)=C\c1ccccc1)c1ccco1,48*,0%,-32%,113*,1%,-7%
COc1ccc(NC(=O)NCc2ccccn2)c(OC)c1,-2,-9%,11%,-8,0%,-25%
O=C(Nc1cccc(F)c1)C1CCN(c2nc3ccccc3[nH]2)CC1,/,0%[15.4 µM],3%,/,/,/
O=C(CCC(=O)c1ccccc1)Nc1ccc(F)c(Cl)c1,/,0%,-1%,/,/,/
O=C(O)CCNC(=O)/C(=C\c1ccco1)NC(=O)c1ccco1,-4,-11%,?,-9,?,0%
O=C(C1=C(O)C(=O)N(CCN2CCOCC2)C1c1ccc(Br)cc1)c1cc2ccccc2o1 (stereo not drawn),9,4%,32µM*,21,/,-2%
COc1ccc2c(Cl)c(C(=O)N/N=C/c3ccncc3)sc2c1,17,1%,2%,24,0%,4%
NC(=O)CSc1oc(-c2cccs2)nc1S(=O)(=O)c1ccc(Br)cc1,/,-3%,1%,/,/,/
CCOCC(=O)Nc1nc2ccc(OC)cc2s1,53*,-23%,?,67*,-3%,?
CCCCCc1nnc(NC(=O)C2CCCO2)s1 (stereo not drawn),44*,-6%,-18%,67*,-1%,-1%
CC(=O)Nc1ccc(SCCN2CCN(C)CCC2=O)cc1,9,/,/,6,0%,/
O=C1[C@@H]2[C@H](C(=O)N1Cc1ccco1)[C@H]1C=C[C@@H]2C1,-6,-4%,50µM*,-29,4%,0%
Cc1ccc(C(=O)CC(=O)c2ccccc2)cc1,48*,0%,-9%,66*,-23%,-2%
CC(C)CC(=O)OCc1cn(-c2ccccc2)nn1,23*,1%,2%,53*,4%,0%
CC(C)S(=O)(=O)c1oc(-c2cccs2)nc1S(=O)(=O)c1ccc(F)cc1,/,-4%,0.89µM*,/,/,/
COCCNC(=O)c1ccc2c(c1)ncn2-c1ccc(F)c(F)c1,17*,-3%,?,25,3%,-2%
O=C(Nc1ccc(O)cc1C(=O)O)c1ccc(NC(=O)c2ccco2)cc1,/,6%,-20%,/,/,/
N/C(=N\OC(=O)c1ccc(F)cc1)c1ccccc1,59*,?,9%,150*,2%,7.9µM*
Cc1cc(Nc2cccc(C(=O)O)c2)n2ncnc2n1,14*,-7%,-3%,19*,-16%,-9%
O=S(=O)(c1ccccc1)c1nc(-c2ccccc2)oc1N1CCCCC1,24*,23%,22µM*,77*,-29%,4%
SMILES,CHX counter,TbPYK inhibitor,Sm TGR inh,Shiga toxin inh,Giardia FBPA inh,LmPK inh
CC(/C=N/Nc1nc(C)cc(C)n1)=C\c1ccc(C(C)C)cc1,35*,9%,-7%,59*,-12%,4%
N/C(=N\C(=S)Nc1ccccc1)c1ccccc1,40*,0%,46%,99*,-25%,5%
Cc1ccc(S(=O)(=O)Cc2nc(-c3ccc(C(=O)NCc4ccccc4F)cc3)oc2C)cc1,-9,/,7.9µM*,-4,/,/
COc1ccc2c(C)c(CCC(=O)NCc3ccc(C)cc3)c(=O)oc2c1,/,-4%,2%,/,/,/
CC1CCC(=C(C#N)C(=O)Nc2cccc(Cl)c2)CC1 (stereo not drawn),24*,1%,-15%,19,/,-5%
COc1ccccc1CN1CC(C(=O)NCCc2ccccc2Cl)CCC1=O (stereo not drawn),38*,12%,1%,59*,-3%,0%
CC(NC(=O)C(=O)Nc1c2c(nn1-c1ccc(F)cc1)CSC2)c1ccccc1 (stereo not drawn),/,2%,-1%,/,/,/
COC(=O)c1ccc(NC2CC(=O)N(c3ccccc3C)C2=O)cc1 (stereo not drawn),-2,-7%,32µM*,-21,4%,-3%
Cc1cccc(NC(=O)Nc2cccc(F)c2)n1,52*,-4%,5%,79*,8%,0%
O=C(CN1C(=O)CCS(=O)(=O)c2ccccc21)Nc1ccc(Cl)cc1,-2,2%,50µM*,11,-7%,-2%
CC(C)C[C@H]1CN(CCCC[C@@H]2CNC(=O)C(=O)N2Cc2ccccc2)C(=O)C(=O)N1CCc1ccc(O)cc1,/,0%,/,/,/,/
CN(C)c1ccc(NS(=O)(=O)c2cc(Cl)ccc2Cl)cc1,21*,-24%,-7%,33,-6%,-6%
CCOC(=O)Cc1ccc(NC(=O)N(Cc2ccc(OC)cc2)C2CCN(C(C)=O)CC2)cc1,/,8%,-7%,/,/,/
O=c1ccc2ccc(OCc3nnc(-c4ccccc4Br)o3)cc2o1,18,5%,-32%,43*,7%,1%
CC(=O)NC1=C(N(C)C2CCS(=O)(=O)C2)C(=O)c2ccccc2C1=O (stereo not drawn),17,-10%,?,35,0.13µM*,-2%
O=C(CSc1ncnc2sc3c(c12)CCCC3)NC1CCS(=O)(=O)C1 (stereo not drawn),/,-5%,/,/,/,/
O=C(Nc1ccc(OC(F)F)cc1)c1cc(S(=O)(=O)N2CCOCC2)ccc1F,1,0%,0%,-7,/,-3%
Cn1c(SCc2ccccc2F)nnc1-c1ccccn1,44*,8%,8%,109*,0%,-2%
Cc1ccccc1OCc1nc(C#N)c(N2CCCC2)o1,4,2%,18%,37,4%,6%
COc1cccc(-n2cnc3sc(-c4ccccc4)cc3c2=O)c1,/,-6%,/,/,/,/
CCN(CC)C(=O)c1ccc(COc2ccccc2Cl)o1,21*,2%,-16%,29,4%,-4%
COc1ccc(Br)cc1C1NC(c2ccc3c(c2)OCO3)=CC(c2cc(Cl)ccc2O)N1 (stereo not drawn),45*,/,/,90*,/,/
COc1cccc(OC)c1NC(=O)C1CCCN1C(=O)Nc1ccccc1F (stereo not drawn),3,1%,22%,-10,2%,-5%
CCOc1ccc(NC(=O)CC2C(=O)N(c3ccc(C)cc3)C(=O)N2CCC2=CCCCC2)cc1 (stereo not drawn),/,-3%,4%,/,/,/
Cc1cc(N(C)C)c(C#N)c(NCc2ccccc2)n1,-4,-11%,-19%,22,-4%,1%

# Screens from PubChem.
